Source: PubChem BioAssay (The Scripps Research Institute Molecular Screening Center)
Only some compounds are listed: those with a hit (about 3.5% of all), similar ones and a draw of the others.
GPR151 ag – human GPR151 activation. Q8TDV0. PathHunter beta-arrestin GPR151 cells, luminescence. activation, % at 11.2 µM. actives 1% (n = 650,000); in the data active = activation above about 4.9%;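 also: 0% = median of compound wells and 100% = cells with positive control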
Target sequence (Q8TDV0 whole entry, looked up): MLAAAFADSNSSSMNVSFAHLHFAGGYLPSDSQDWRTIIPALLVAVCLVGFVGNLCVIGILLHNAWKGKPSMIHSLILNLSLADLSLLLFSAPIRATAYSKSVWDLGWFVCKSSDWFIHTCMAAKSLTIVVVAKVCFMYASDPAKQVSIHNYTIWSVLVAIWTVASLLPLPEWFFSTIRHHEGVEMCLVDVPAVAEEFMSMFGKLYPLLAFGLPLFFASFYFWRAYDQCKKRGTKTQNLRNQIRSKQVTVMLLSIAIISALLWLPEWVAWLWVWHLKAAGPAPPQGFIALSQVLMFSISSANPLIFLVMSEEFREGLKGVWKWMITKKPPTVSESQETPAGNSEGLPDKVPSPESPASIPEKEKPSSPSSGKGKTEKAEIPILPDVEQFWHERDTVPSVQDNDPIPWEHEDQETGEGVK
TEAD-YAP block – TEAD-YAP interaction inhibition. actives 1.4% (n = 640,000). inhibition, % at 9.12 µM. HEK-TIYL cells, TEAD-Gal4/YAP UAS-luciferase luminescence; in the data active = inhibition above about 32%;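 also: 0% = median of test compound wells and 100% = reference inhibitor wells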
MITF inh – blocks human microphthalmia-associated transcription factor; O75030; AlphaScreen MITF homodimerization, bead proximity signal; inhibition, % at 2.6 µM; actives 0.91% (n = 650,000); in the data active = inhibition above about 50%;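 also: 0% = vehicle wells with protein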
FBW7 activator – human FBW7 E3 ligase activation, primary screen; Q969H0; AlphaScreen FBW7–phospho-cyclin E peptide binding, activator screen; normalized activity (activation), % at 26.1 µM; actives 0.13% (n = 650,000); in the data active = normalized activity above about 1.9%;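 also: purified mutant Fbw7 with reduced substrate affinity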
* = called active by the depositor.

SMILES	GPR151 ag	TEAD-YAP block	MITF inh	FBW7 activator
CCN(CC)C(=O)c1ccc(S(=O)(=O)c2ccc(Br)cc2)c([N+](=O)[O-])c1	-1.5	48.6*	10.7	0.2
CN1C(=O)[C@H]2CN(C(=O)c3cccc(F)c3F)CCN2C(=O)[C@@H]1CO	0.6	4.2	10.2	0.3
O=C(N/N=C/c1cccc(O)c1)c1cc(O)cc(O)c1	-0.1	13.8	-3.5	0.1
COC(=O)c1c(N)sc(C(=O)Nc2cccc(Cl)c2)c1C	-5.6	71.7*	-2.4	0.0
COc1ccc2c(c1)C(=O)NC2CC(=O)NC1(c2ccccc2OC)CCCC1 (configuration not stated)	1.0	48.9*	9.3	-0.1
CCc1n[nH]c(=S)n1/N=C/c1ccc(F)cc1	-0.5	-9.3	4.4	0.2
Cc1cccc(NC(=O)C(=O)NC2CCCCCC2)c1	-1.1	-52.1	-0.2	-0.1
CN(C)CCNC(=O)c1ccc(-c2ccccc2)cc1	-2.1	35.0*	3.2	0.4
Cc1ccc(C(O)CNS(=O)(=O)c2ccccc2Br)o1 (configuration not stated)	-0.6	-1.1	11.0	0.1
Cc1ccc(C)c(N2CCN(C(=O)c3ccc(S(=O)(=O)c4ccc(F)cc4)c([N+](=O)[O-])c3)CC2)c1	0.1	43.6*	15.2	0.1
CCCCN(C)c1nc(C)nc2sc(C)cc12	1.5	1.1	0.1	-0.1
Cc1ccccc1C(=O)Nc1noc2ccccc12	-12.5	43.3*	-1.5	-0.1
CN(Cc1cn(C)nc1-c1cccc(Cl)c1)C1CCOC1 (configuration not stated)	0.4	8.0	5.7	0.1
COc1ccccc1C(=O)N1CCN(c2ccccc2OC)CC1	1.9	8.0	-7.8	-0.1
COc1ccccc1NC(=O)N1CCN(c2nc(-c3ccc(Cl)cc3)cs2)CC1	-1.5	-4.6	5.4	-0.4
C=CCOc1c(Cl)cc(/C=c2\sc3n(c2=O)C(c2ccc(OCC)cc2)C(C(=O)OCC)=C(C)N=3)cc1Cl (configuration not stated)	0.2	-1.2	6.8	0.2
Cc1cc(C(=O)COC(=O)c2n[nH]c3ccccc23)c(C)n1CC1CCCO1 (configuration not stated)	-6.6	93.7*	-1.4	-0.3
CN1CCN(c2ccc(-c3cc(NCc4ccccc4)ncn3)cc2)CC1	-2.0	-15.9	6.7	0.3
CCN(CC)C(=O)C1CCCN(c2ccc([N+](=O)[O-])cc2[N+](=O)[O-])C1 (configuration not stated)	0.7	8.7	-4.4	0.0
CC[n+]1c(/C=C(/C)OC)sc2ccccc21	-0.6	33.5*	3.0	0.0
Cc1cc(C(=O)COC(=O)c2ccccc2Br)c(C)n1CC1CCCO1 (configuration not stated)	-5.6	91.5*	0.1	-0.1
CC(C)[C@@H](CO)Nc1ccc2ncc(-c3ccc4ccccc4c3)n2n1	-0.8	14.4	-22.3	-0.3
CCC(C)NC(=O)CCNC(=O)c1cn(-c2cccc(OC)c2)c(=O)c2ccccc12 (configuration not stated)	2.0	6.2	-2.0	0.0
Cc1cc(C)n(C(=O)/C=C/c2ccccc2)n1	0.7	1.0	-1.3	0.3
COc1cccc(OC)c1C(=O)Nc1nc2ccc3sc(C)nc3c2s1	-0.9	-7.9	11.8	0.0
SMILES	GPR151 ag	TEAD-YAP block	MITF inh	FBW7 activator
CCOC(=O)COc1ccc(S(=O)(=O)Nc2ccc(Br)cc2)cc1	2.9	3.6	-2.1	-0.1
COc1ccccc1NC1=C/C(=N/S(=O)(=O)c2cccs2)c2ccccc2C1=O	-0.3	-11.8	53.7*	-0.6
Cc1ccc(S(=O)(=O)C(CNS(=O)(=O)c2ccccc2)c2cccs2)cc1 (configuration not stated)	0.4	5.4	21.1	0.3
Cc1cc(C)c(C#N)c(SCC(N)=O)n1	-0.4	1.2	-5.4	-0.2
COc1ccc(-c2ccc(SCC(=O)NC(C)C)nn2)cc1	1.4	14.6	17.1	-0.2
CCN1CCN(Cc2cc(Cl)c3cccnc3c2O)CC1	1.1	46.7*	50.1	-0.1
O=C(Nc1cccc(O)c1)c1cc(-c2ccc3c(c2)OCO3)on1	-5.5	97.2*	-1.2	-0.1
COc1ccc2c(c1)CC(C(=O)Nc1ccc(-c3ccnc(N)n3)cc1O)CO2 (configuration not stated)	1.0	9.7	18.9	0.1
COc1cc(-c2cnc3ccc(N[C@H](CO)C(C)C)nn23)ccc1O	-0.4	93.2*	-12.5	-0.5
Cc1noc(C)c1S(=O)(=O)N1CCCC(C(=O)Nc2ccc(F)cc2F)C1 (configuration not stated)	1.0	14.4	3.6	-0.1
CC(C)n1c(NCc2cccnc2)nc2c(Nc3ccccc3)ncnc21	-6.1	52.9*	7.8	0.0
CCOc1ccc(C2Nc3ccc(C(=O)c4ccccc4)cc3NC3=C2C(=O)CCC3)cc1 (configuration not stated)	1.6	47.4*	17.0	0.2
O=C(NCCCN1CCOCC1)c1ccc([N+](=O)[O-])cc1	-1.1	6.3	-5.2	-0.1
C/C(=N\NC(=O)c1ccc(O)c(O)c1)c1ccc(Br)c([N+](=O)[O-])c1	-1.6	31.9*	20.1	0.5
O=S(=O)(CCOc1ccccc1)N1CCN(c2ccccc2F)CC1	-1.1	0.1	2.9	0.1
FC(F)(F)c1cccc(Nc2nc(Cl)nc(NCCC3=CCCCC3)n2)c1	-0.3	-7.1	0.4	-0.2
Cc1ccc2c(ccc(/C=C/c3ccc(N(C)C)cc3)[n+]2C)c1	3.6	41.5*	15.7	-0.4
O=C1CCCN1CCn1cnc2c(NCc3nc4ccccc4[nH]3)nc(Nc3ccc4ncccc4c3)nc21	-1.7	59.3*	6.0	-0.2
CC1CN(Cc2cc(Cl)c3cccnc3c2O)CC(C)O1 (configuration not stated)	-0.9	24.0	56.3*	-0.4
OC[C@@H]1CCCN1c1ccnc2c(-c3ccc(F)cc3)cnn12	-2.1	74.1*	2.2	0.0
CC(=O)c1cccc(NC(=O)CCl)c1	1.1	98.7*	-4.4	-0.1
CNC(=O)c1cc2c(=O)n3cc(C)ccc3nc2n(C2CCCC2)c1=N	-2.8	-20.8	-4.4	-0.4
CCOc1ccc(CN2CCN(Cc3cccc(Oc4ccccc4)c3)CC2)cc1	1.0	-1.2	27.3	-0.1
COC(=O)c1c(N)sc(C(=O)Nc2cc(C)ccc2C)c1C	-3.0	79.3*	6.5	0.2
CC(C)(C)P(=NC(=S)NCCCO)(N1CCCCCC1)N1CCCCCC1	1.1	72.6*	15.8	0.1
SMILES	GPR151 ag	TEAD-YAP block	MITF inh	FBW7 activator
CC(=O)Oc1ccccc1/C=C/c1nc2ccccc2c(=O)o1	-8.7	59.4*	16.6	0.3
O=C(O)c1ccc2c(c1)C1C=CCC1C(c1ccncc1)N2 (configuration not stated)	0.0	-5.6	56.5*	-2.0
CC(C)S(=O)(=O)/C(Cl)=C(\Cl)C(=O)Nc1ccccc1Cl	-2.6	94.5*	23.6	0.1
Cc1cc(-c2cccc3[nH]c(C(F)(F)F)nc23)nn1C(=O)c1ccncc1	-0.9	34.2*	1.5	-0.2
O=c1[nH]c(N/N=C/c2ccc(O)cc2O)nnc1Cc1ccccc1	-1.2	8.4	103.8*	-0.4
COc1ccc(CCNc2cc(C)nc(Nc3cc(OC)c(OC)c(OC)c3)n2)cc1	1.8	35.8*	1.3	-0.2
